These results are taken from PMC4336329 (PLoS ONE, 2015).

Molecules are shown by their SMILES. Out of some 310,000 compounds screened, about 14,000 (4.5%) showed an effect of 50% or more. The effect is printed as a negative number. This is one part of a sample in which strong results are shown more often than they occur.
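Further: peak tail current of the secondary pulse compared with the same well before compound.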

human ether-à-go-go-related gene (hERG) potassium channel, sequence (Q12809 whole entry, looked up): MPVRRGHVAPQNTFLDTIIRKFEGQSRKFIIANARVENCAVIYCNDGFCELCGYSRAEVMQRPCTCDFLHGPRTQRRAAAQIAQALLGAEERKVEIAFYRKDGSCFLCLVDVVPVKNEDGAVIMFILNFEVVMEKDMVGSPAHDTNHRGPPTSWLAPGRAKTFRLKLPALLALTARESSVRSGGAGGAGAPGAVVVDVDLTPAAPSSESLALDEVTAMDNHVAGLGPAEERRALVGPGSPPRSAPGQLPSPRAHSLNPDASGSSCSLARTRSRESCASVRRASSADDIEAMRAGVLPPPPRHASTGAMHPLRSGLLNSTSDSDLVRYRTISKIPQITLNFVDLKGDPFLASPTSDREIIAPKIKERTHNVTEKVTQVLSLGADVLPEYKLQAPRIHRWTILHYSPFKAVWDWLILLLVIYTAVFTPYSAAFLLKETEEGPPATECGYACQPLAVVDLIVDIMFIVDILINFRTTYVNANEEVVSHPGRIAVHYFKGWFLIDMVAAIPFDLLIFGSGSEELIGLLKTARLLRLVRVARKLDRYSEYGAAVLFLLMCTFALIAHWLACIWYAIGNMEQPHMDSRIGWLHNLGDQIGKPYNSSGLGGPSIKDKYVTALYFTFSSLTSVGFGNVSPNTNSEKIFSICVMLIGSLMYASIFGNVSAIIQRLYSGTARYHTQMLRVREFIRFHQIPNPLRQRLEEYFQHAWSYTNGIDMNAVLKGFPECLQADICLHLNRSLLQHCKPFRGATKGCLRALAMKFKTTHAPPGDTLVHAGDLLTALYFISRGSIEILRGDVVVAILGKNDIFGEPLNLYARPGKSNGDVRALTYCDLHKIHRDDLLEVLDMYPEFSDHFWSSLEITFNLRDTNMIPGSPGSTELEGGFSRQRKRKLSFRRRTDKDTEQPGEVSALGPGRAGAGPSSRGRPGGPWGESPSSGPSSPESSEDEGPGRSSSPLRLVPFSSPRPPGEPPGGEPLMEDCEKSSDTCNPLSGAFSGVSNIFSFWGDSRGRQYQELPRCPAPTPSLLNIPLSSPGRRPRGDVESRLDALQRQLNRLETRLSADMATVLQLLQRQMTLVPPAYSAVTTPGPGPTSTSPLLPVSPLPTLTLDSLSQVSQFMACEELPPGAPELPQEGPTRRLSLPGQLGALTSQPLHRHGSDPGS

This test has as its target human ether-à-go-go-related gene (hERG) potassium channel (human, UniProt Q12809). The test is described as follows: primary screen, population patch clamp on CHO cells stably expressing hERG; higher = less effect of the substance.
Regarding `CCOC(=O)c1cnn(CCOC(=O)c2ccc(F)cc2)c1NC(=O)c1ccc(F)cc1`, the “hERG current change (%, negative = inhibition) at 10uM” value is reported as -19.4%.
Next, `Cc1ccc(S(=O)(=O)N2CCCCC2)cc1NC(=O)c1cc2ccccc2o1`: -7.85%.
Next, `COc1ccc(NC(=S)N2c3ccccc3CC2C)cc1OC` (stereo not drawn): -5.96%; `COC(=O)c1ccc(OCC(O)CNC2CCCC2)cc1.Cl` (stereo not drawn): 13.3%.
The same measure for `O=C(NCc1ccco1)c1sc2ccccc2c1Cl`: -9.84%.
On to `CSCCC(NC(=O)COc1ccccc1)C(=O)N(C)Cc1ccc(Cl)cc1Cl` (stereo not drawn), for which the “hERG current change (%, negative = inhibition) at 10uM” value stood at -24.5%.
Next, `COC(=O)c1cc(NC(=S)NCc2ccc(Cl)cc2)cc(C(=O)OC)c1`: -20.6%; `COc1ccccc1N1CCN(CCCNC(=O)Nc2ccccc2C)CC1`: -33.7%.
For `O=C(c1cccs1)N1CCC(c2nc3ccccc3s2)CC1`, the “hERG current change (%, negative = inhibition) at 10uM” value was -57.2%.
The same measure for `COc1ccc(N(CC(=O)Nc2cccc([N+](=O)[O-])c2C)S(C)(=O)=O)cc1OC`: -7.79%.
Next, `Br.Cn1c(=N)n(CC(=O)c2ccc(Br)s2)c2ccccc21`: -6.86%.
For the compound `O=C(c1ccco1)N1CCN(C(=S)Nc2ccc(F)cc2)CC1`, the “hERG current change (%, negative = inhibition) at 10uM” value is -2.5%.
The same measure for `COc1cc(C(CCN2CCOCC2)c2c(OC)cc(OC)c3c(C)cc(=O)oc23)cc(OC)c1OC` (stereo not drawn): -79.3%; for `Cc1cc(NCC(C)C)n2ncnc2n1`: 14%; for `Cc1ccc(C(=O)N/C(=C/c2ccc(C(C)C)cc2)C(=O)NCCCN2CCOCC2)cc1`: -65.8%.
Regarding `Cc1c(N=C/C=C/c2ccccc2)c(=O)n(-c2ccccc2)n1C`, the “hERG current change (%, negative = inhibition) at 10uM” value is 11.1%.
Regarding `Cc1cc(C)c(OCCCNC2CCCC2)c(Br)c1.O=C(O)C(=O)O`, the “hERG current change (%, negative = inhibition) at 10uM” value was -34.5%.
Next, `Cc1ccc(S(=O)(=O)N2c3ccccc3OCC2C(C)(C)C)cc1` (stereo not drawn): 4.08%; `CCC(C)c1ccc2oc(-c3ccc(NC(=O)c4ncn[nH]4)cc3)nc2c1` (stereo not drawn): -1.89%; `CCOc1ccc(NC(=O)CN(C)C(=O)c2cc([N+](=O)[O-])ccc2N2CCCCC2)cc1OCC`: -43.9%.
Next, `O=C(C1CCN(Cc2cccs2)CC1)N1CCN(Cc2ccc3c(c2)OCO3)CC1.O=C(O)C(=O)O`: -14.5%; `CCN1CCN(CCCNC(=O)c2ccc(CS(=O)c3ccc(Br)cc3)o2)CC1` (stereo not drawn): 24.5%.
Consider `O=C(N/N=C/c1c(O)n(CCC2=CCCCC2)c(=S)[nH]c1=O)c1ccccc1`, for which the “hERG current change (%, negative = inhibition) at 10uM” value is 7.94%.
The same measure for `OCCN1CCN(c2nc(-c3ccccc3)c3cc(Cl)ccc3n2)CC1`: -26.2%.
Next, `COc1cccc(NC(=O)N(CCN(C)C)C(C)c2cccnc2)c1` (stereo not drawn): -20.7%; `COCCNC(=O)C(c1cccc(OC)c1)N(C(=O)Cn1nnc2ccccc21)c1cccnc1` (stereo not drawn): 7.66%.
Consider `COc1ccc(CSc2n[nH]c(C)n2)cc1[N+](=O)[O-]`, for which the “hERG current change (%, negative = inhibition) at 10uM” value worked out at 26.2%.
In the case of `c1ccc(N2CCN(c3nc(-c4ccccn4)nc4ccccc34)CC2)cc1`, the “hERG current change (%, negative = inhibition) at 10uM” value is -73.9%.
Take `Cc1cc(N2CCN(c3cccc(C(F)(F)F)c3)CC2)n2ncnc2n1`: the “hERG current change (%, negative = inhibition) at 10uM” value was -37%.
As for `O=C(N/N=C/c1cc([N+](=O)[O-])c(N2CCOCC2)cc1N1CCOCC1)c1cccnc1`, the “hERG current change (%, negative = inhibition) at 10uM” value stood at -22.4%.
Next, `O=C(Nc1ccc2c(c1)OCO2)c1cnn2c1NC(c1ccco1)CC2C(F)(F)F` (stereo not drawn): -4.57%; `CC(C)NC(=O)C1CCN(C2CCN(C(=O)c3scc4c3CCCC4)CC2)CC1`: -1.4%; `COC1CCCN(Cc2c(C(=O)N3CCc4ccccc4C3)nc3ccc(Cl)cn23)C1` (stereo not drawn): -35.9%.
The same measure for `CCOc1ccc(N2C(=O)CC(N3CCN(c4ccc(Cl)cc4)CC3)C2=O)cc1` (stereo not drawn): 18.5%; for `COc1cccc(CNCC(O)COc2ccc(C(=O)c3ccccc3)cc2)c1` (stereo not drawn): -34.7%; for `CSc1nc(=S)n(-c2ccc([N+](=O)[O-])cc2)c(C)c1C(C)=O`: -68.3%.
For `COc1ccc(S(=O)(=O)N2CCN(C3CCCC(C)C3)CC2)cc1.O=C(O)C(=O)O` (stereo not drawn), the “hERG current change (%, negative = inhibition) at 10uM” value is recorded as -16.7%.
In the case of `Cc1cc(Nc2ccc3c(c2)OCCO3)c2cc(Cl)ccc2n1.Cl`, the “hERG current change (%, negative = inhibition) at 10uM” value is -52.6%.
Next, `CN1C(=O)/C(=C2\SC(=S)N(C(CCC(=O)O)C(=O)O)C2=O)c2ccccc21` (stereo not drawn): 13%.
The same measure for `CN(CC(=O)Nc1ccc(F)c(F)c1F)C(=O)CC1OC(=O)c2ccccc21` (stereo not drawn): -27.6%; for `O=C(c1cc(-c2ccccc2)n[nH]1)N1CCc2c([nH]c3ccccc23)C1c1ccccn1` (stereo not drawn): 14.5%.
Turning to `Cc1ccc2[nH]c(=O)c(CN(CCc3ccccc3)Cc3nnnn3CC3CCCO3)cc2c1` (stereo not drawn), the “hERG current change (%, negative = inhibition) at 10uM” value is -16%.
With `CCOc1cc(CNc2ncc(-c3ccc(OC)cc3)n2C)ccc1O.O=C(O)C(=O)O`, the “hERG current change (%, negative = inhibition) at 10uM” value was -48.3%.
With `O=S(=O)(c1ccc(F)cc1)N1CCN(c2ccccc2)CC1`, the “hERG current change (%, negative = inhibition) at 10uM” value is -6.53%.
On to `O=c1cc(CSc2ccccn2)c2ccccc2[nH]1`, for which the “hERG current change (%, negative = inhibition) at 10uM” value turned out to be 9.52%.
Regarding `CCN(CC(=O)NCc1ccc(Cl)cc1)C(=O)c1oc2ccccc2c1C`, the “hERG current change (%, negative = inhibition) at 10uM” value is listed as -54.5%.
The same measure for `COc1ccc2nc(C)cc(Nc3ccccc3O)c2c1.Cl`: -20.3%; for `Cn1c(=O)oc2cc(S(=O)(=O)Nc3cccc([N+](=O)[O-])c3)ccc21`: 4.69%.
Next, `CC(=O)c1ccc2c3c(cccc13)CC2`: 2.96%; `COc1ccc(-c2nc(Cn3c(SCc4ccc(C)cc4)nc4ccncc43)c(C)o2)cc1OC`: -52%; `COCC1CCN(Cc2cn(C)nc2-c2cccc(Cl)c2)C1` (stereo not drawn): -2.21%.
Next, `CC(NCc1ccc(Cl)cc1Cl)C(O)c1ccccc1.Cl` (stereo not drawn): -26.6%.
As to `Cl.O=[N+]([O-])c1ccc(CN2CCN(c3ccc4ccccc4n3)CC2)cc1`, the “hERG current change (%, negative = inhibition) at 10uM” value stood at -12.1%.
Next, `COc1ccc(N2CCN(C(C)C(=O)Nc3nnc(C)s3)CC2)cc1.Cl` (stereo not drawn): -1.41%; `CCOc1ccc(C(=O)N2CCN(c3cccc(C)c3C)CC2)cc1`: -79.9%; `Nn1c(COc2ccccc2F)nnc1SCC(=O)NC1CCS(=O)(=O)C1` (stereo not drawn): -7.72%.
As for `COc1ccccc1N1CCN(C(=O)c2ccc([N+](=O)[O-])s2)CC1`, the “hERG current change (%, negative = inhibition) at 10uM” value is recorded as -54.5%.
Next, `Cc1nc2ccccc2c(=O)n1-c1ccccc1[N+](=O)[O-]`: 17.2%; `Cc1cc(C(=O)N2CCN(c3ccccc3)CC2)c(C)o1`: -1.46%; `CC(C(=O)Nc1ccc(OCc2ccccc2)cc1)N1CCCC1` (stereo not drawn): -21.6%.
Next, `CCOc1cc(/C=N/NC(N)=O)cc(Br)c1OCC(=O)Nc1ccccc1C`: -65.7%; `Cc1ccc(C2(c3ccccc3)NC(=O)N(CC(=O)N(C)C3CCS(=O)(=O)C3)C2=O)cc1C` (stereo not drawn): -22%; `O=C(CCC(=O)N1CCN(c2ccc(F)cc2)CC1)N1CCN(c2ccc(F)cc2)CC1`: -43.9%.
Take `Cc1cc(C(=O)OCC(=O)c2ccc3c(c2)NC(=O)CO3)c2ccccc2n1`: the “hERG current change (%, negative = inhibition) at 10uM” value was determined as 18.8%.
`CC(O)CNc1nc2sc3c(c2c(=O)n1CCc1ccccc1)CCCCC3` (stereo not drawn): the “hERG current change (%, negative = inhibition) at 10uM” value is on record as 13.1%.
The same measure for `COc1cccc(NC(=O)CSc2nc3c([nH]c4ccccc43)c(=O)n2C)c1`: 16.4%; for `O=C(NCc1ccncc1)c1cn(-c2ccccc2)nc1-c1cccnc1`: -62%.
In the case of `COC(=O)c1ccc([C@H]2CC(=O)O2)cc1`, the “hERG current change (%, negative = inhibition) at 10uM” value is given as 1.35%.
The same measure for `Cc1ccc(CCNC(=O)C2CCN(S(=O)(=O)c3ccc4c(c3)NC(=O)C(C)S4)CC2)cc1` (stereo not drawn): -2.94%.
As to `CCOc1ccc2nc(NC(=O)Cn3cnc4c3c(=O)n(C)c(=O)n4C)sc2c1`, the “hERG current change (%, negative = inhibition) at 10uM” value is given as -41.9%.
Next, `O=C(Nc1ccc(F)cc1F)N1CCCN(CCOc2ccccc2)CC1`: -45.2%; `O=Cc1ccc2oc3nc4n(c(=O)c3c(=O)c2c1)CCCS4`: -35.7%; `Cc1cc2oc(=O)cc(CN3CCN(S(=O)(=O)/C=C/c4ccccc4)CC3)c2cc1C`: 1.24%.
Turning to `CCOc1ccccc1NC(=O)c1cccc(NC(=O)CC(c2ccccc2)c2ccccc2)c1`, the “hERG current change (%, negative = inhibition) at 10uM” value is recorded as -67.1%.
`CCOc1ccc(CN(C)CC(=O)NCc2ccccc2Cl)cc1`: the “hERG current change (%, negative = inhibition) at 10uM” value was -89.1%.
Next, `COc1cc(C(=O)NC2CCCCC2)ccc1OC1CCN(C(C)=O)CC1`: 7.63%; `Cc1c(C(=O)OCC(=O)c2ccc3c(c2)OCCO3)oc2ccccc12`: 4.75%; `C[N+]1(CC(O)COc2ccccc2)CCN(C(=O)c2ccc([N+](=O)[O-])cc2)CC1.[I-]` (stereo not drawn): -9.95%.
Next, `O=C(C1CCCN(S(=O)(=O)c2ccc(Cl)cc2)C1)N1CCCC1` (stereo not drawn): -19%; `CCCc1cc(=O)n2[nH]c(-c3ccc(C)cc3)cc2n1`: -0.208%.
`CC(C)c1ccc[n+](-c2nc([O-])sc2C=O)c1`: the “hERG current change (%, negative = inhibition) at 10uM” value was determined as 14.7%.
As to `O=C(N/N=C/c1cccc([N+](=O)[O-])c1O)C(O)(c1ccccc1)c1ccccc1`, the “hERG current change (%, negative = inhibition) at 10uM” value is reported as 8.16%.
`COc1ccc(C2NC(=O)CCC2[N+](=O)[O-])c(OC)c1OC` (stereo not drawn): the “hERG current change (%, negative = inhibition) at 10uM” value came to 12.2%.
Consider `O=C(O)C1=C[C@@H](c2coc3ccccc3c2=O)C[C@@H](OCCCCO)O1`, for which the “hERG current change (%, negative = inhibition) at 10uM” value is 22.8%.
The same measure for `CCC(=O)Oc1ccc(C(=O)Nc2ccccc2C(=O)NCC(C)C)cc1`: 15.6%.
The same measure for `COc1ccccc1N1CCN(C(=O)CSc2ncccc2-c2nc3ccccc3[nH]2)CC1`: -23.7%.
Consider `CCOC(=O)N1CCN(C(=O)CSc2nnc(COc3ccccc3)o2)CC1`, for which the “hERG current change (%, negative = inhibition) at 10uM” value is listed as -11%.
Regarding `CCCCSc1nc(CCC)cc(=O)[nH]1`, the “hERG current change (%, negative = inhibition) at 10uM” value worked out at -7.39%.
Consider `O=C(CSc1nc2cc([N+](=O)[O-])ccc2n1-c1ccc(F)cc1)NC1CCS(=O)(=O)C1` (stereo not drawn), for which the “hERG current change (%, negative = inhibition) at 10uM” value is -52.6%.
Next, `COc1ccc(CCC(=O)NCCS(=O)(=O)N2CCN(c3ccccc3F)CC2)cc1`: -63.2%.
